Source: PubChem BioAssay
Most compounds without a hit are left out; they make up all but 3.5% or so of the library.
TEAD-YAP block = TEAD-YAP interaction inhibition, primary screen, TEAD-YAP interaction inhibitor project, luminescence, HEK-TIYL cells | TEAD-Gal4/YAP UAS-luciferase luminescence | inhibition, % at 9.12 µM | hit rate 1.4% among 640,000; in the data active = inhibition above about 32%
MITF primary = MITF inhibitors, primary screen, biochemical, AlphaScreen, human; Microphthalmia-associated transcription factor (Homo sapiens), O75030; AlphaScreen MITF homodimerization, bead proximity signal; inhibition, % at 2.6 µM; hit rate 0.91% among 650,000; AID 1259374, 2018; in the data active = inhibition above about 50%
GPR151 activ = activators of human GPR151, primary screen, cell-based, PathHunter beta-arrestin, luminescence; AID 1508602, 2020; PathHunter beta-arrestin GPR151 cells; activation, % at 11.2 µM; hit rate 1% among 650,000; G-protein coupled receptor 151 (Homo sapiens), Q8TDV0; in the data active = activation above about 4.9%
FBW7 act = FBW7 E3 ligase activators, primary screen, biochemical, AlphaScreen, human. AlphaScreen FBW7–phospho-cyclin E peptide binding, activator screen. hit rate 0.13% among 650,000. normalized activity (activation), % at 26.1 µM; in the data active = normalized activity above about 1.9%;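 also: purified mutant Fbw7 with reduced substrate affinity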
Target sequence (Q969H0 whole entry, looked up): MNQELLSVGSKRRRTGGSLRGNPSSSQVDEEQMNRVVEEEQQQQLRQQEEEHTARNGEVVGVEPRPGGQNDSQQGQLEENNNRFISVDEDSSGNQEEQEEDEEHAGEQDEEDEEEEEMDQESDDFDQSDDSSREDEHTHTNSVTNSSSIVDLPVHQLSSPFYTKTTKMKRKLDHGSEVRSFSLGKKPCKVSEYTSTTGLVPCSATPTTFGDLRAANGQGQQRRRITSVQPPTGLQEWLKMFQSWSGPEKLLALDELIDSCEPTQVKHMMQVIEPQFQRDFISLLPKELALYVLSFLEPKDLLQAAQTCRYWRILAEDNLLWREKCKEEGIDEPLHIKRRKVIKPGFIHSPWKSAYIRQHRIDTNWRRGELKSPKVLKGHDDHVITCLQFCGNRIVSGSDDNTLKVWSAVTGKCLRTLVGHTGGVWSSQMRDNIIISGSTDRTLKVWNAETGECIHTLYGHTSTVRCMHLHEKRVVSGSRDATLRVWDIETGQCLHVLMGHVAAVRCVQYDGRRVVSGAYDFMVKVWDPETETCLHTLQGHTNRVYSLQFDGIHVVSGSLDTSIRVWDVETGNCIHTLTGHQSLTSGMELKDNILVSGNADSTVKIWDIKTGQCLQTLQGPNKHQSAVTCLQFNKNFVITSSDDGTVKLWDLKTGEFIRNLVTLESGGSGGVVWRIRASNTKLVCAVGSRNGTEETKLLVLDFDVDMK
GPR151 confirm = GPR151 activators, triplicate retest, confirmation, cell-based, PathHunter beta-arrestin, luminescence. activation, % at 11.2 µM. shares compounds with GPR151 activ. GPR151 PathHunter beta-arrestin cells, 90 min; % of EA-reagent control over plate median. 6,700 tested, under 10 active;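 active = mean percent activation across replicates above the confirmation screen cutoff of 4.91%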
GPR119 ag = GPR119 activators in beta-arrestin cells, counter-screen for GPR151 activator project, cell-based, PathHunter beta-arrestin, luminescence, triplicate | shares compounds with GPR151 activ | hit rate 0.3% among 6,700 | activation, % at 11.2 µM | AID 1508611, 2020 | 90 min; 0 = compound-well median, 100 = enzyme-acceptor control;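 active = mean percent activation in the counterscreen above 29.09%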;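 also: counterscreen on off-target GPR119 to flag nonselective hits from the GPR151 activator screen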
Numbers stand for hits; i = inactive; nt = not tested or not shown; ! = not active in a repeat.

SMILES | TEAD-YAP block | MITF primary | GPR151 activ | FBW7 act | GPR151 confirm | GPR119 ag
CC(=O)N1CN(Cc2cccnc2)Cc2c1sc1c2CCCC1 | i | i | i | i | nt | nt
CCOC(=O)CN1CC(O)=C(C=NCc2ccccc2)C1=O | i | i | 7.4 | i | i | i
OCCN1CCN(c2cc(-c3ccc(F)cc3)nc(-c3ccncc3)n2)CC1 | i | i | i | i | nt | nt
COC(=O)C1=CN(C(C)c2ccccc2)C=C(C(=O)OC)C1c1cccc(OC)c1 (stereo not drawn) | i | i | i | i | nt | nt
O=C(O)C1CCC(N2C(=O)c3cccc([N+](=O)[O-])c3C2=O)CC1 (stereo not drawn) | i | i | 5.2 | i | i | i
CC(C(=O)OCC(=O)Nc1ccc(SC(F)F)cc1)N1C(=O)c2ccccc2C1=O (stereo not drawn) | i | i | 5.8 | i | i | i
CC(=O)N/N=C/c1c(C)[nH]n(-c2ccccc2)c1=O | i | i | i | i | nt | nt
COC(=O)c1cccc(NC(=O)c2cccc(Br)c2)c1C | i | i | 15 | i | i | i
O=C(C1CCCCC1)N1CCOc2ccc(CN3CCN(Cc4ccccn4)CC3)cc2C1 | i | i | 5.0 | i | i | i
C=C(C)c1cccc(C(C)(C)NC(=O)Nc2ccccc2F)c1 | i | i | 9.5 | i | i | i
O=C(O)CCC(=O)c1ccc(Cc2ccccc2)cc1 | i | i | 5.3 | i | i | i
CCCCOc1ccc(-c2nnc(-c3ccc(-c4ccccc4)cc3)o2)cc1 | i | i | 5.5 | i | i | i
COCCCNC(=O)COc1ccc(C)c(C)c1 | i | i | 10.4 | i | i | i
CCC(CC)CN1CCc2c(C(=O)OC)c(OCC3CC(=O)N(C)C3)cc(=O)n2CC1 (stereo not drawn) | i | i | i | i | nt | nt
CCN1C=C(c2ccc3ccccc3n2)C(C[N+](=O)[O-])c2ccccc21 (stereo not drawn) | i | i | i | i | nt | nt
Cc1cc(C)cc(NC(=O)C2C3C4CCC(C4)C23)c1 (stereo not drawn) | i | i | i | i | nt | nt
O=C(CSc1nc(-c2ccc(Cl)cc2)cn1-c1ccc(F)cc1)c1ccccc1 | i | i | i | i | nt | nt
COC(=O)C1=CN(CC2CCCO2)C=C(C(=O)OC)C1c1cccc(F)c1 (stereo not drawn) | i | i | 5.7 | i | i | i
CCCOc1ccc(/C(=N\O)C(C)(C)NO)cc1 | i | i | i | i | nt | nt
CC(=O)Nc1cnn(-c2ccc(C(=O)N(C)Cc3ccc(Oc4ccccc4)cc3)cc2)c1 | i | i | 8.4 | i | i | i
COc1ccc(CC(=O)Nc2cc(Cl)ccc2C(=O)O)cc1 | i | i | 5.6 | i | i | i
CCc1ccccc1N(CC(=O)Nc1ccccc1SC)S(C)(=O)=O | i | i | 5.6 | i | i | i
Cc1cc(NC(=O)C2CC2)n(-c2nc3ccccc3[nH]2)n1 | i | i | 9.1 | i | i | i
CCN(CC(=O)NC(C)C)C(=O)C(CCSC)NC(=O)c1cccc(C)c1 (stereo not drawn) | i | i | 6.3 | i | i | i
CC(=O)OC12CC3C(C1C(C)=NN2C(=O)C(=O)N1N=C(C)C2C4C(CC21OC(C)=O)C4(C)C)C3(C)C (stereo not drawn) | i | i | 7.8 | i | i | i
SMILES | TEAD-YAP block | MITF primary | GPR151 activ | FBW7 act | GPR151 confirm | GPR119 ag
CCOc1ccc(NC(=O)C2CCCN2S(=O)(=O)c2ccc(OC)cc2)cc1 (stereo not drawn) | i | i | i | i | nt | nt
COc1ccc(C)cc1S(=O)(=O)N1CCC(C(=O)Nc2cccc(C(C)=O)c2)CC1 | i | i | 6.1 | i | i | i
COCC(=O)N1CCC(Oc2ccc(C(=O)NCCc3ccccc3)cc2)CC1 | i | i | i | i | nt | nt
O=C(c1c(-c2ccccc2)oc2ccc(O)cc12)N1CCCCC1 | i | i | 4.9 | i | i | i
O=C(NC(Nc1ncccn1)C(Cl)(Cl)Cl)c1ccc(F)cc1 (stereo not drawn) | i | i | i | i | nt | nt
O=C(c1ccco1)N1CCN(c2nccn3c(-c4cccc(F)c4)cnc23)CC1 | i | i | i | i | nt | nt
Cc1c(Cl)cccc1NC(=O)CN1CCC(NC(=O)C2CCCCC2)CC1 | i | i | 8.4 | i | i | i
N#Cc1ccsc1NC(=O)c1cccc(Cl)c1Cl | i | i | i | i | nt | nt
COc1ccc(C(=O)CSc2nc3sc4c(c3c(=O)n2-c2ccccc2)CCC4)cc1OC | i | i | i | i | nt | nt
CCCOC(=O)c1cccc(NC(=O)COc2ccccc2OC)c1 | i | i | i | i | nt | nt
COc1ccc(C2/C(=C(/O)c3ccc(F)cc3)C(=O)C(=O)N2CCCCCC(=O)O)c(OC)c1 (stereo not drawn) | i | i | i | i | nt | nt
CC(=O)c1ccc(OC(=O)c2cccc(Br)c2)cc1 | i | i | 17 | i | i | i
CC(C)(C)C1=NN(CCC(=O)O)C(=O)c2cc3ccccc3n2C1 | i | i | 7.7 | i | i | i
CCN1/C(=C\c2c(O)c(=O)c2=O)Sc2ccccc21 | i | i | i | i | nt | nt
COc1ccccc1C(=O)Nc1cccc(C(=O)O)c1 | i | i | i | i | nt | nt
O=C1N=C(N2CCCC2)S/C1=C\c1cn[nH]c1-c1ccccc1 | i | i | 7.6 | i | i | i
COc1ccc(C2Nc3ccccc3NC3=C2C(=O)CC(c2ccc(Cl)cc2)C3)cc1OC (stereo not drawn) | i | i | i | i | nt | nt
CCOC(=O)c1ccc(NC(=O)CCC(=O)OCC(=O)c2ccc([N+](=O)[O-])cc2)cc1 | i | i | 7.4 | i | i | i
Cc1cc(NS(=O)(=O)Cc2ccccc2)ccc1Br | i | i | i | i | nt | nt
CC(C)C(=O)N=C1SC2CS(=O)(=O)CC2N1c1cccc(C(F)(F)F)c1 (stereo not drawn) | i | i | 7.5 | i | i | i
CCC(C)N1C(=O)C2C(C(=O)Nc3ccc(OC)cc3)C3C=CC2(O3)C1C(=O)NC1CCCCC1 (stereo not drawn) | i | i | i | i | nt | nt
Oc1c(C(Nc2cccnc2)c2cccs2)ccc2cccnc12 (stereo not drawn) | i | i | i | i | nt | nt
CCC1CN(Cc2ncc(C)[nH]2)Cc2ccc(Cl)cc2O1 (stereo not drawn) | i | i | i | i | nt | nt
CC(C)NC(=O)CCCCn1c(=O)[nH]c2ccsc2c1=O | i | i | i | i | nt | nt
CC(Cc1ccccc1)N=C1SCC(=O)N1Cc1ccccc1 (stereo not drawn) | i | i | 7.6 | i | i | i
O=C(CNS(=O)(=O)c1ccccc1)Nc1cccc(F)c1 | i | i | 6.0 | i | i | i
CCOC(=O)C1CCN(C(=O)CSCc2c(Cl)cccc2Cl)CC1 | i | i | i | i | nt | nt
CC(C)N(CCNc1nc(NC2CCC(O)CC2)nc2c1ncn2Cc1ccc(C(F)(F)F)cc1)C(C)C (stereo not drawn) | i | i | i | i | nt | nt
